Measured values: PubChem BioAssay (NCATS)
Results filed as inconclusive are left out. Active and inactive are the calls of the source. The call rests on the fitted dose curve; in most records, active means well fitted curve in the direction sought with a large enough effect; inconclusive means small, poorly fitted or top-dose-only effect, or another doubt; inactive means no such curve, though single readings can be large; an effect the other way counts as inactive or inconclusive.

How the values were obtained:
[1] = test system: Zika virus NS2B-NS3 protease (unlinked complex); assay: Primary screen GU Rhodamine qHTS for Zika virus inhibitors: Unlinked NS2B-NS3 protease assay (AID 1347159); further: on the % scale 0 is the no-effect control and ±100 the full control effect; nearly all actives have a fitted effect of over 60% in size
Summary of the method: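 Percent inhibition derives from the 15-min fluorescence change (ex 480, em 540 nm), normalized to no-enzyme and no-inhibitor wells. Reactions contained 25 nM NS2B-NS3 complex and 1.5 microM substrate in 10 mM Tris-HCl pH 8.0.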

[2] = test system: Zika virus NS2B-NS3 protease (linked construct); assay: Primary screen NINDS Rhodamine qHTS for Zika virus inhibitors (AID 1347160); further: on the % scale 0 is the no-effect control and ±100 the full control effect; nearly all actives have a fitted effect of over 55% in size
Summary of the method: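 In 10 mM Tris-HCl pH 8.0 containing 0.01% Tween 20, linked NS2B-NS3 protease (25 nM final) is exposed to test compounds for 15 min. Cleavage of 1.5 microM Rhodamine110 substrate is tracked by fluorescence over 15 min.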

[3] = molecular target: Calcium and integrin-binding protein 1 (Homo sapiens) (UniProt Q99828); assay: Primary qHTS for Identification of Calcium Integrin Binding Protein 1 (CIB1) Competitor (AID 1508620);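 further: GST tagged CIB1 binding a fluorescein labelled alphaIIb integrin peptide tracer; top concentration of the series differs between compounds; on the % scale 0 is the no-effect control and ±100 the full control effect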
Summary of the method: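 Fluorescence polarization competition: CIB1-GST (1 uM final) preincubated with compound 15 min at room temperature, then FITC-labeled alphaIIb peptide (100 nM final) added for another 15 min. Polarization read at Ex 480/Em 540.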

[4] = Primary qHTS for inhibitors of nuclear receptor binding SET domain protein 2 (NSD2) in an isogenic RCH-ACV NSD2 p.E1099K mutant (9B) (AID 1645876); further: potency means the concentration at half of the fitted maximal effect; nearly all actives have a fitted effect of over 70% in size
[5] = molecular target: Glutathione peroxidase 1 (Homo sapiens) (UniProt P07203); assay: Primary qHTS Assay for Inhibitors of Recombinant Selenoprotein Glutathione Peroxidase 1 (GPX1) (AID 1845191); further: nearly all actives have a fitted effect of over 65% in size; on activity, negative = inhibition: on the % scale 0 is the no-effect control and ±100 the full control effect
Summary of the method: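 Recombinant GPX1 (10 nM final) was preincubated with compound for 30 min at room temperature, then reacted with 1 mM GSH, 0.5 mM CHP, 0.5 mM NADPH and 100 nM glutathione reductase; NADPH fluorescence (340/450 nm) was read at 0 and 15 min.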

[6] = molecular target: Phospholipid hydroperoxide glutathione peroxidase GPX4 (Homo sapiens) (UniProt P36969); assay: Primary qHTS Assay for Inhibitors of Recombinant Selenoprotein Glutathione Peroxidase 4 (GPX4) (AID 1845192); further: nearly all actives have a fitted effect of over 65% in size
Summary of the method: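 GR-coupled readout: 100 nM GR, 1 mM GSH, 0.5 mM NADPH; NADPH fluorescence (ex 340/em 450 nm) read at t=0 and after 15 min RT. GPX4 200 nM, preincubated 30 min with compound; substrate 0.5 mM CHP.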

[7] = molecular target: Luciferin 4-monooxygenase (Photinus pyralis) (UniProt P08659); assay: Primary firefly luciferase (FLuc) qHTS assay for identification of artifact compounds. (AID 1845220); settings: outcome: dose series up to 54.1 µM unless noted; further: nearly all actives have a fitted effect of over 60% in size;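 on activity change, negative = inhibition: plate controls were DMSO vehicle for no effect and no enzyme for full effect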
Summary of the method: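 In this counter-screen for luciferase artifacts, test compounds met substrate (10 uM each luciferin and ATP) before 10 nM enzyme started the reaction. Light output was measured 5 min later.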

[8] = Primary fluorescence-based thiol-reactive (MSTI) qHTS assay for identification of artifact compounds. (AID 1845221);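 further: thiol-reactive compounds lower the probe fluorescence signal; nearly all actives have a fitted effect of over 65% in size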
Summary of the method: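 Compounds were incubated 1 h at room temperature in the dark with the MSTI probe (4 uM) in PBS pH 7.4, 2% DMSO. Signals were normalized between Acetyl-MSTI and MSTI.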

[9] = test system: Nanoluciferase (engineered Oplophorus gracilirostris luciferase); assay: Primary Nanoluciferase (NLuc) qHTS assay for identification of artifact compounds. (AID 1845222);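 further: NLuc secreted into diluted conditioned medium of S16 cells; 0% = DMSO and -100% = no enzyme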
Summary of the method: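 Using secreted nanoluciferase in S16 culture medium (0.22 um filtered, 1:55 dilution), compounds were preincubated 15 min at RT. Signal was generated with Nano-Glo reagent (1:100) over 5 min.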

[10] = Primary redox qHTS assay for identification of artifact compounds. (AID 1845223);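 further: 0% = DMSO and 100% = reference compound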
Summary of the method: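 Amplex Red (25 uM) and HRP (250 mU/mL) in HBSS, with compounds for 15 min, then 250 uM DTT for 30 min, room temperature, dark. Fluorescence 525/598 nm read; normalized to DMSO and 10 uM DA3003; Hill fit.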

HaCat = assay: Cytotoxic Profiling of Annotated Libraries Using Quantitative High-Throughput Screening (AID 1296008); settings: Five cell lines viability, CellTiter-Glo ATP luminescence, 48-72 h; max response: stronger effect = lower value; further: nearly all actives have a fitted effect of over 60% in size; further: potency means the concentration at half of the fitted maximal effect; on max response: on the % scale 0 is the no-effect control and ±100 the full control effect
Summary of the method: (§1)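 Compounds were pin-transferred onto cells and incubated 48 or 72 hr at 37 degree Celsius, 95% humidity. CellTiter-Glo was added, plates sat 10 min at room temperature, then ATP-coupled luminescence was imaged as the viability read-out.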

KB-3-1 = assay: as above; settings: Five cell lines viability, CellTiter-Glo ATP luminescence, 48-72 h; max response: stronger effect = lower value
Summary of the method: as §1

CASKI = assay: Primary qHTS to identify gynecologic anti-cancer compounds using libraries of approved drugs and bioactive compounds (AID 1345084); settings: Gynecologic cancer cell panel viability, ATPlite luminescence, 48 h; series mostly up to 57.5 µM; further: nearly all actives have a fitted effect of over 55% in size; further: potency means the concentration at half of the fitted maximal effect; on activity change, negative = cytotoxicity: on the % scale 0 is the no-effect control and ±100 the full control effect
Summary of the method: (§2)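 Luminescence from the ATPlite ATP-monitoring reagent indicates viable cell number; lower signal means cytotoxicity. Cells received compound 16 h after seeding and were exposed for 48 h across five concentrations.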

JEG-3 = assay: as above; settings: Gynecologic cancer cell panel viability, ATPlite luminescence, 48 h; series mostly up to 57.5 µM
Summary of the method: as §2

OV90 = assay: as above; settings: Gynecologic cancer cell panel viability, ATPlite luminescence, 48 h; series mostly up to 57.5 µM
Summary of the method: as §2

[11] = Primary qHTS for inhibitors of nuclear receptor binding SET domain protein 2 (NSD2) in an RCH-ACV wild type WT cells (2C) (AID 1645877); further: potency means the concentration at half of the fitted maximal effect; nearly all actives have a fitted effect of over 70% in size
[12] = P-glycoprotein substrates identified in KB-8-5-11 adenocarcinoma cell line, qHTS therapeutic library screen (AID 1346987); further: nearly all actives have a fitted effect of over 65% in size; further: potency means the concentration at half of the fitted maximal effect
Summary of the method: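 P-gp-mediated resistance screen: KB-8-5-11 cells treated 72 h with compounds in dose-response. CellTiter-Glo viability.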

Sequence of Glutathione peroxidase 1 (Homo sapiens) (P07203 whole entry, looked up): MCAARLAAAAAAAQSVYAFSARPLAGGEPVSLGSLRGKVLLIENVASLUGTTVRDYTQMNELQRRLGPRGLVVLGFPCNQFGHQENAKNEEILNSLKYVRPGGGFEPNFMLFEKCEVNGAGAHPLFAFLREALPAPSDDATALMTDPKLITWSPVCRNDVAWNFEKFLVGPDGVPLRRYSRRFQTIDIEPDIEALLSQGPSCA
Sequence of Calcium and integrin-binding protein 1 (Homo sapiens) (Q99828 whole entry, looked up): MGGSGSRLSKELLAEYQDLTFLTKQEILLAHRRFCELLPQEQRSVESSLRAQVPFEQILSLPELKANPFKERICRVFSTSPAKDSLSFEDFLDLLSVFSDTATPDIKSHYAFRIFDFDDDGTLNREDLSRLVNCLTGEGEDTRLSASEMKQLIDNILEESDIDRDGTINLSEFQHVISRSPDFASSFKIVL
Sequence of Phospholipid hydroperoxide glutathione peroxidase GPX4 (Homo sapiens) (P36969 whole entry, looked up): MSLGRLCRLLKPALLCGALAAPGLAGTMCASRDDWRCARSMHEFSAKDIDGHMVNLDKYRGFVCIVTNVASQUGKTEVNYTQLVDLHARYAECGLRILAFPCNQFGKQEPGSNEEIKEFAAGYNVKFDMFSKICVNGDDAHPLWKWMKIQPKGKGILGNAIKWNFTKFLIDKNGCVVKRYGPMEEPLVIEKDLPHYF

CCC1(O)CCC2C3CCC4=CC(=O)CCC4C3CCC21CC (centres undefined)
active: Potency [4] 20500 nM
inactive: Potency [1] | Potency [2] | Potency [3] | Potency [5] | Potency [6] | outcome [7] | Potency [8] | Potency [9] | Potency [10] | outcome (HaCat) | max response (KB-3-1) -10.9% | Potency (CASKI) | Potency (JEG-3) | Potency (OV90)

C/C1=C/[C@@H](C)C/C=C/[C@H]2[C@@H]3O[C@]3(C)[C@@H](C)[C@H]3[C@H](Cc4c[nH]c5ccccc45)NC(=O)[C@]32C(=O)/C=C\C(=O)[C@@H]1O
active: Potency [4] 3990 nM | Potency [11] 502 nM | Potency (KB-3-1) 7960 nM
inactive: Potency [1] | Potency [2] | Potency [3] | Potency [5] | Potency [6] | outcome [7] | Potency [9] | Potency [10] | Potency (CASKI) | Potency (JEG-3) | Potency (OV90)

CC(C)C(=O)O[C@H]1[C@@H]2[C@H](C)C(=O)O[C@@H]2C[C@@H](C)[C@@H]2C=CC(=O)[C@]21C
inactive: Potency [1] | Potency [2] | Potency [3] | Potency [5] | Potency [6] | outcome [7] | Potency [8] | Potency [9] | Potency [10]
active: Potency [12] 16100 nM | Potency [4] 3580 nM | Potency [11] 2840 nM | Potency (JEG-3) 10000 nM

COc1ccc(CC2C(=O)NC(C)C(=O)N(C)C3Cc4ccc(cc4)Oc4cc(ccc4OC4OC(CO)C(O)C(O)C4O)CC(C(=O)NC(C)C(=O)NC(CCC(=O)O)C(=O)N2C)N(C)C3=O)cc1 (centres undefined)
active: Potency [4] 5480 nM | Potency [11] 4880 nM
inactive: activity change, negative = cytotoxicity [12] -22.7% [at 9.29 µM] | Potency [2] | Potency [5] | Potency [6] | activity change, negative = inhibition [7] -19.1% [at 11.6 µM] | activity change, negative = thiol reactive [8] -0.882% [at 11.5 µM] | activity, negative = inhibition [9] -15.7% [at 11.6 µM] | outcome (HaCat) | activity change, negative = cytotoxicity (CASKI) -30.7% [at 11.6 µM] | activity change, negative = cytotoxicity (JEG-3) -7.62% [at 11.6 µM] | activity change, negative = cytotoxicity (OV90) -30.8% [at 11.6 µM]

Cc1sc2c(c1C)C(c1ccc(Cl)cc1)=N[C@@H](CC(=O)Nc1ccc(O)cc1)c1nnc(C)n1-2
inactive: Potency [2] | Potency [3] | Potency [5] | Potency [6] | outcome [7] inactive [at 11.6 µM] | activity change, negative = thiol reactive [8] 36.2% [at 11.5 µM] | activity, negative = inhibition [9] -3.15% [at 11.6 µM] | outcome (HaCat) | activity change, negative = cytotoxicity (JEG-3) -12.8% [at 11.6 µM]
active: Potency [4] 61.5 nM | Potency [11] 69 nM

CC(C)(O)/C=C/C(=O)[C@](C)(O)[C@H]1[C@H](O)C[C@@]2(C)[C@@H]3CC=C4[C@@H](C[C@H](O)C(=O)C4(C)C)[C@]3(C)C(=O)C[C@]12C
active: Potency [4] 252 nM | Potency [11] 142 nM | Potency (KB-3-1) 448 nM | Potency (CASKI) 1410 nM | Potency (OV90) 1260 nM
inactive: Potency [1] | Potency [2] | Potency [3] | Potency [5] | Potency [6] | outcome [7] | Potency [8] | Potency [9]
